# Assays:
# POU1 (OCT1 POU domain) = POU1 (OCT1 POU domain) (human, UniProt P14859 260-458); experiment: EMSA-SELEX-seq; no BOB1; 20 mM Tris-HCl pH 7.6, 140 mM NaCl, 10% glycerol, 0.5 mM EDTA, 0.05% Triton X-100, 0.1 mg/mL BSA, 0.1 mg/mL poly(dI-dC), 5 mM DTT, room temperature, 20 min; high values mean tight binding; conditions: protein: recombinant; dsDNA, one strand shown
# Procedure, shortened: (§1)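 Tagged POU-domain proteins were produced in E. coli BL21, purified under denaturing conditions and renatured before use. They were mixed at 30 ng with 300 ng of a PCR-amplified double-stranded random 35-nt library, with or without 28 ng coactivator protein, in 20 μL Tris–HCl pH 7.6 binding buffer, incubating 20 min at RT. Complexes cut from native 6% PAGE were eluted and PCR-amplified over four rounds, then sequenced by Illumina, with binding preference taken as the percentage of sequenced 8-mers matching a motif pattern.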
# POU2 (OCT2 POU domain) = molecular target: T1, POU2 (OCT2 POU domain) (human, UniProt P09086 175-386); experiment: as above; conditions: protein: recombinant; dsDNA, one strand shown
# T1 sequence: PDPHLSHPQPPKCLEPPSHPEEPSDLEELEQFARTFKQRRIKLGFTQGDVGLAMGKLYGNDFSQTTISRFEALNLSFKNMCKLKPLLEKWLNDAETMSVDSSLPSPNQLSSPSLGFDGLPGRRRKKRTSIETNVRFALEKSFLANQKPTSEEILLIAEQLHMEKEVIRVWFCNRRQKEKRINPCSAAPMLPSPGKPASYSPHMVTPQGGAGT
# Procedure, shortened: as §1
# [1] = molecular target: POU1 (OCT1 POU domain);BOB1 (OBF1, OCA-B) (human;human, UniProt P14859;Q16633 260-458;1-256, |); experiment: EMSA-SELEX-seq; with BOB1 (ternary complex band); 20 mM Tris-HCl pH 7.6, 140 mM NaCl, 10% glycerol, 0.5 mM EDTA, 0.05% Triton X-100, 0.1 mg/mL BSA, 0.1 mg/mL poly(dI-dC), 5 mM DTT, room temperature, 20 min; high values mean tight binding; conditions: protein: recombinant;recombinant; copies: 1;1; dsDNA, one strand shown
# Procedure, shortened: as §1
# [2] = molecular target: T2, POU2 (OCT2 POU domain);BOB1 (OBF1, OCA-B) (human;human, UniProt P09086;Q16633 175-386;1-256, |); experiment: as above; conditions: protein: recombinant;recombinant; copies: 1;1; dsDNA, one strand shown
# T2 sequence 1: T1 sequence
# T2 sequence 2: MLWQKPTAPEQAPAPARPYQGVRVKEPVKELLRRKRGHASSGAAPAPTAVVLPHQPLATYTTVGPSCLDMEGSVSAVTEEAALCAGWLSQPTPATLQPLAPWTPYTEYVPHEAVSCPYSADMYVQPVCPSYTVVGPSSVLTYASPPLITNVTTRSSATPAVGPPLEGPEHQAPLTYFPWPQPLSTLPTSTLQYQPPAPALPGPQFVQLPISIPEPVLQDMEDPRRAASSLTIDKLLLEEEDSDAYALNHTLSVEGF
# Procedure, shortened: as §1
# POU1 (OCT1 POU domain), sequence (P14859 260-458): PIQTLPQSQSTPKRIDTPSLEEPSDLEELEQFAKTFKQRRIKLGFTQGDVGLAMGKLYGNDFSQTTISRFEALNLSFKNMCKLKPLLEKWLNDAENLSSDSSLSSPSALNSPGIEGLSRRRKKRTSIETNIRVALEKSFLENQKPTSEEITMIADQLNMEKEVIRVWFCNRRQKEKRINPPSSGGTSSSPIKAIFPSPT
Sequence,binding signal (POU1 (OCT1 POU domain)),binding signal (POU2 (OCT2 POU domain)),binding signal [1],binding signal [2]
AGTAGAAA,0.0511 % of ANNNNAAN 8-mers,0.0708 % of ANNNNAAN 8-mers,0.0464 % of ANNNNAAN 8-mers,0.052 % of ANNNNAAN 8-mers
AGGCCAAG,0.0271 % of ANNNNAAN 8-mers,0.0334 % of ANNNNAAN 8-mers,0.0312 % of ANNNNAAN 8-mers,0.0264 % of ANNNNAAN 8-mers
ACGTAAAA,0.0648 % of ANNNNAAN 8-mers,0.0529 % of ANNNNAAN 8-mers,0.0823 % of ANNNNAAN 8-mers,0.0537 % of ANNNNAAN 8-mers
AGATGAAT,0.119 % of ANNNNAAN 8-mers,0.171 % of ANNNNAAN 8-mers,0.0765 % of ANNNNAAN 8-mers,0.09 % of ANNNNAAN 8-mers
AAGGCAAC,0.0187 % of ANNNNAAN 8-mers,0.0167 % of ANNNNAAN 8-mers,0.0195 % of ANNNNAAN 8-mers,0.0264 % of ANNNNAAN 8-mers
AACTGAAC,0.0179 % of ANNNNAAN 8-mers,0.019 % of ANNNNAAN 8-mers,0.0168 % of ANNNNAAN 8-mers,0.0182 % of ANNNNAAN 8-mers
AAAACAAT,0.0736 % of ANNNNAAN 8-mers,0.0604 % of ANNNNAAN 8-mers,0.0913 % of ANNNNAAN 8-mers,0.0735 % of ANNNNAAN 8-mers
ATTCGAAA,0.0725 % of ANNNNAAN 8-mers,0.0783 % of ANNNNAAN 8-mers,0.0605 % of ANNNNAAN 8-mers,0.0578 % of ANNNNAAN 8-mers
AACCTAAT,0.0534 % of ANNNNAAN 8-mers,0.0875 % of ANNNNAAN 8-mers,0.0386 % of ANNNNAAN 8-mers,0.0438 % of ANNNNAAN 8-mers
AACGCAAT,0.0347 % of ANNNNAAN 8-mers,0.0351 % of ANNNNAAN 8-mers,0.0242 % of ANNNNAAN 8-mers,0.0314 % of ANNNNAAN 8-mers
AACTTAAG,0.0351 % of ANNNNAAN 8-mers,0.042 % of ANNNNAAN 8-mers,0.0363 % of ANNNNAAN 8-mers,0.0363 % of ANNNNAAN 8-mers
AAAAGAAC,0.0351 % of ANNNNAAN 8-mers,0.0443 % of ANNNNAAN 8-mers,0.0468 % of ANNNNAAN 8-mers,0.0338 % of ANNNNAAN 8-mers
ACAGAAAG,0.0297 % of ANNNNAAN 8-mers,0.0236 % of ANNNNAAN 8-mers,0.0281 % of ANNNNAAN 8-mers,0.0239 % of ANNNNAAN 8-mers
ACGACAAT,0.029 % of ANNNNAAN 8-mers,0.0299 % of ANNNNAAN 8-mers,0.025 % of ANNNNAAN 8-mers,0.0297 % of ANNNNAAN 8-mers
ATATGAAC,0.0389 % of ANNNNAAN 8-mers,0.0495 % of ANNNNAAN 8-mers,0.03 % of ANNNNAAN 8-mers,0.0528 % of ANNNNAAN 8-mers
ACAAGAAG,0.0347 % of ANNNNAAN 8-mers,0.0316 % of ANNNNAAN 8-mers,0.0273 % of ANNNNAAN 8-mers,0.0322 % of ANNNNAAN 8-mers
AACTCAAC,0.0168 % of ANNNNAAN 8-mers,0.0288 % of ANNNNAAN 8-mers,0.0172 % of ANNNNAAN 8-mers,0.0182 % of ANNNNAAN 8-mers
AGCACAAG,0.0168 % of ANNNNAAN 8-mers,0.0196 % of ANNNNAAN 8-mers,0.0183 % of ANNNNAAN 8-mers,0.0124 % of ANNNNAAN 8-mers
ATCATAAG,0.0496 % of ANNNNAAN 8-mers,0.0581 % of ANNNNAAN 8-mers,0.0379 % of ANNNNAAN 8-mers,0.0421 % of ANNNNAAN 8-mers
AGTTGAAG,0.0355 % of ANNNNAAN 8-mers,0.0316 % of ANNNNAAN 8-mers,0.0398 % of ANNNNAAN 8-mers,0.0338 % of ANNNNAAN 8-mers
AGCTCAAT,0.037 % of ANNNNAAN 8-mers,0.0316 % of ANNNNAAN 8-mers,0.0261 % of ANNNNAAN 8-mers,0.0223 % of ANNNNAAN 8-mers
AAGGGAAA,0.196 % of ANNNNAAN 8-mers,0.146 % of ANNNNAAN 8-mers,0.255 % of ANNNNAAN 8-mers,0.136 % of ANNNNAAN 8-mers
AGAGAAAT,0.0679 % of ANNNNAAN 8-mers,0.0708 % of ANNNNAAN 8-mers,0.0753 % of ANNNNAAN 8-mers,0.0784 % of ANNNNAAN 8-mers
ACTCCAAA,0.0259 % of ANNNNAAN 8-mers,0.0219 % of ANNNNAAN 8-mers,0.0277 % of ANNNNAAN 8-mers,0.0149 % of ANNNNAAN 8-mers
ATGGGAAC,0.0496 % of ANNNNAAN 8-mers,0.0443 % of ANNNNAAN 8-mers,0.0488 % of ANNNNAAN 8-mers,0.0421 % of ANNNNAAN 8-mers
AGTTCAAT,0.0446 % of ANNNNAAN 8-mers,0.0432 % of ANNNNAAN 8-mers,0.046 % of ANNNNAAN 8-mers,0.0421 % of ANNNNAAN 8-mers
AGGGAAAG,0.194 % of ANNNNAAN 8-mers,0.136 % of ANNNNAAN 8-mers,0.222 % of ANNNNAAN 8-mers,0.142 % of ANNNNAAN 8-mers
ACACAAAT,0.116 % of ANNNNAAN 8-mers,0.0857 % of ANNNNAAN 8-mers,0.175 % of ANNNNAAN 8-mers,0.0916 % of ANNNNAAN 8-mers
ATAGCAAC,0.0183 % of ANNNNAAN 8-mers,0.0184 % of ANNNNAAN 8-mers,0.0207 % of ANNNNAAN 8-mers,0.0405 % of ANNNNAAN 8-mers
ACTATAAG,0.029 % of ANNNNAAN 8-mers,0.0339 % of ANNNNAAN 8-mers,0.03 % of ANNNNAAN 8-mers,0.0314 % of ANNNNAAN 8-mers
